ROS inducer: cancer cell ROS induction | U2OS ROS induction, H2DCF-DA fluorescence | ROS induction (% of piperlongumine), % at 10 µM | 46,000 compounds, 2% hits | AID 624156; in the data active means ROS induction above about 79%, passing the limit was not always enough
YB-1 expression: YB-1 expression inhibition; 30,000 compounds, 0.37% hits; delta delta Cp (YB-1 minus CDIP) (concentration not given with the values); U2OS, qRT-PCR YB-1 vs CDIP delta delta Cp, 16 h; active compounds read high; zero = DMSO, each unit about twofold; AID 434959;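 active means delta delta Cp rounded down to an integer at or above 3, about 3 SD of DMSO wells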;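 further: higher means less YB-1 transcript or more CDIP transcript relative to DMSO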
PD-1 reversal: reversal of PD-1 mediated T-cell inhibition; primary human CD4 T cells, PD-L1 beads, CellTiter-Glo 96 h; activation, % (no concentration beside the values); 29,000 tested, under 10 active; AID 2316; call rule not given here
Numbers stand for hits; – = inactive; ? = inconclusive; · = no result given. The list is not random: actives were taken first. Their share in the collection is about 2.1%.

SMILES | ROS inducer | YB-1 expression | PD-1 reversal
C[C@H]1CN([C@@H](C)CO)C(=O)Cc2cc(NC(=O)CCN3CCOCC3)ccc2O[C@H]1CN(C)Cc1ccc(Cl)c(Cl)c1 | – | – | –
O=C(CSc1nc2sc3c(c2c(=O)n1Cc1ccco1)CCC3)c1cc(Cl)sc1Cl | – | · | –
O=c1cc(-c2ccccc2)oc2cccc(O)c12 | – | – | –
CN1C(=O)C2C=CC=CC2N=C1SCC(N)=O (stereo not drawn) | – | · | ·
COc1ccc([Si](C)(C)[C@H]2[C@H](CCn3cc([C@H](O)c4ccccc4)nn3)O[C@@]3(C(=O)N(Cc4cccc(N5CCC5=O)c4)c4ccccc43)[C@@H]2C)cc1 | – | – | ·
C[C@@H]1CN([C@@H](C)CO)C(=O)Cc2cc(NS(=O)(=O)c3cn(C)cn3)ccc2O[C@@H]1CN(C)Cc1ccncc1 | – | – | –
C[C@H]1CN([C@@H](C)CO)C(=O)c2cccc(NC(=O)c3cnccn3)c2O[C@@H]1CN(C)Cc1ccc(-c2ccccc2)cc1 | 118.3 | – | –
CC12CCC(CC(=O)c3ccccc3)(CC1)CC2 | – | – | –
O=C(Nc1cc(C(=O)Nc2ccccc2O)cc(C(=O)Nc2ccccc2O)c1)c1ccccc1 | 97 | · | ·
C[C@@H]1CN([C@H](C)CO)C(=O)c2cccc(NC(=O)c3cnccn3)c2O[C@H]1CN(C)Cc1ccc(Oc2ccccc2)cc1 | – | – | –
O=C(O)CC1CCC(CC(O)/C=C\C/C=C\CCCCCO)O1 (stereo not drawn) | – | – | –
CC1=C(C(=O)Nc2ccccc2Cl)C(c2cc(Br)ccc2OCC(N)=O)NC(=S)N1 (stereo not drawn) | – | · | –
CCCCCCC/C=C/C(=O)CCc1ccc(O)c(OC)c1 | – | – | –
CC(Sc1nc2ccccc2c(=O)[nH]1)C(=O)Nc1ccc(Cl)cc1 (stereo not drawn) | – | · | –
C[C@@H]1CN([C@H](C)CO)C(=O)Cc2cc(NS(=O)(=O)c3cn(C)cn3)ccc2O[C@@H]1CN(C)Cc1ccc(Oc2ccccc2)cc1 | 80 | – | –
C[C@@H]1CN([C@@H](C)CO)C(=O)Cc2cc(NS(=O)(=O)c3ccccc3)ccc2O[C@@H]1CN(C)C(=O)Nc1cccc2ccccc12 | – | – | –
COC(=O)CNC(c1ccccc1)c1cc(Br)ccc1N=Cc1ccccc1O (stereo not drawn) | – | – | –
C[C@H](CO)N1C[C@H](C)[C@@H](CN(C)Cc2ccc(Oc3ccccc3)cc2)Oc2c(NC(=O)c3cnccn3)cccc2C1=O | 134.3 | – | –
CCCn1c(SCCCc2ccccc2)nc2c1c(=O)[nH]c(=O)n2C | – | · | ·
O=c1oc2cc(O)ccc2cc1-c1nc2ccccc2s1 | 149 | · | ·
Cc1ccc(NC(=O)Cn2nc(C)c([N+](=O)[O-])c2C)cc1C | 169 | · | –
O=C(NCc1cccnc1)c1cnn2c(C(F)F)cc(C3CC3)nc12 | – | · | –
N#Cc1c(-n2cccc2)sc2c1CCCC2 | – | · | ·
C[C@@H]1CN([C@H](C)CO)C(=O)Cc2cc(NS(=O)(=O)c3ccc(Cl)cc3)ccc2O[C@@H]1CN(C)Cc1ccc(C(F)(F)F)cc1 | – | – | –
Cn1cnnc1SCc1ccc(-c2csnn2)cc1 | – | · | ·
SMILES | ROS inducer | YB-1 expression | PD-1 reversal
CC1(C)C=Cc2c(c3occc3c3oc(-c4ccccc4)cc(=O)c23)O1 | 223.2 | – | –
C=CCN(CC=C)CC(O)Cn1c(-c2ccc(OC)cc2)cc2ccccc21 (stereo not drawn) | – | · | ·
COc1ccccc1CCNC(=O)c1ccc(COc2ccccc2Cl)o1 | – | · | ·
C=C1CCC(O)/C(C)=C\CC(C(C)C)C(OC2OC(COC(C)=O)C(O)C(O)C2O)C1 (stereo not drawn) | – | – | –
C[C@H](CO)N1C[C@H](C)[C@@H](CN(C)Cc2ccc(Oc3ccccc3)cc2)Oc2c(NC(=O)c3ccc(-c4nccs4)cc3)cccc2C1=O | 120 | – | –
COc1ccc(NC(=O)CSc2nc3scc(C)c3c(=O)[nH]2)cc1 | 91 | · | –
C[C@@H]1CN([C@H](C)CO)C(=O)Cc2cc(NS(=O)(=O)c3ccccc3)ccc2O[C@H]1CN(C)C(=O)Nc1cccc2ccccc12 | 98 | – | –
CNC[C@@H]1Oc2ccc(NC(=O)CCN3CCOCC3)cc2CC(=O)N([C@H](C)CO)C[C@H]1C | – | 9.5 | –
C[C@@H]1CCCCO[C@@H](CN(C)S(C)(=O)=O)[C@@H](C)CN([C@H](C)CO)C(=O)c2cc(NC(=O)Cc3ccccc3)ccc2O1 | 84 | – | –
C[C@H]1CN([C@@H](C)CO)C(=O)Cc2cc(NS(=O)(=O)c3ccccc3)ccc2O[C@H]1CN(C)Cc1ccc(Oc2ccccc2)cc1 | – | – | ·
C1CCN(C2=NCCS2)CC1 | – | · | ·
C=C1C(=O)O[C@H]2[C@H]1[C@H](O)CC(=C)[C@@H]1CC(=O)C(C)[C@H]21 (stereo partly drawn) | ? | – | –
COc1ccc([Si](C)(C)[C@@H]2[C@@H](CCO)O[C@]3(C(=O)N(Cc4ccc(N5CCC5=O)cc4)c4ccccc43)[C@H]2C)cc1 | 128 | – | ·
COc1cc(-c2nnc(SCC(=O)c3ccc(Cl)cc3)n2-c2ccccc2)cc(OC)c1OC | – | · | –
C[C@H](CO)N1C[C@H](C)[C@H](CN(C)Cc2ccc(C(F)(F)F)cc2)Oc2c(NC(=O)c3ccc(-c4nccs4)cc3)cccc2C1=O | – | – | ·
CC12CCC(=O)C=C1CCC1(C)C2(C)CCC2(C)C(C(=O)CO)CCC21C (stereo not drawn) | – | – | –
N#Cc1sc2sc(C#N)c(-c3ccco3)c2c1N | – | – | –
C=C1C(=O)O[C@H]2C1[C@H](OC(=O)/C(=C/CO)COC(=O)/C(C)=C/CO)CC(=C)[C@@H]1CC(=O)[C@@H](C)[C@@H]12 (stereo partly drawn) | 87 | – | –
COCC(C)NC(=O)Cn1nc(C)c(NC(=O)c2cc(-c3ccccc3F)no2)c1C (stereo not drawn) | – | · | ·
C[C@H]1CN([C@@H](C)CO)C(=O)c2cc(NC(=O)Nc3cccc4ccccc34)ccc2O[C@@H]1CN(C)Cc1ccc2c(c1)OCO2 | 120 | – | –
CC(C)CC1NC(=O)C(CC(C)C)N(O[C@@H]2O[C@H](COC(=O)CCC(=O)O)[C@@H](O)[C@H](O)[C@H]2O)C1=O (stereo partly drawn) | – | 4.9 | –
CC(=O)NC1CC(C)(C)N(OC(=O)c2ccccn2)C(C)(C)C1 | – | · | ·
O=C(c1nc2ccccc2[nH]1)N1CCOCC1 | – | · | ·
COc1ccc(OC)c(Nc2nc(-c3cccc(Cl)c3)c3c(n2)-c2ccccc2OC3)c1 | – | · | ·
C[C@@H]1CCCCO[C@@H](CN(C)C(=O)Nc2cccc3ccccc23)[C@@H](C)CN([C@H](C)CO)C(=O)c2cc(NC(=O)Cc3ccccc3)ccc2O1 | 177 | – | –

Screening results (PubChem BioAssay)
